# Inconclusive results are not listed. Calls of active or inactive are those of the source. The calls were made as follows: active = hit-call score of the fitted dose curve at least 0.9, where 1 is the maximum; inconclusive = response in the unintended direction; inactive = score below 0.9.
# Target: Androgen Receptor/SRC-1 Co-activator, AR (gene 367) (UniProt P10275)
# Assay: OT_AR_ARSRC1_0480: Odyssey Thera (OT) 8-hour HEK293T Protein-Complementation Assay for Androgen Receptor/SRC-1 Co-activator (AID 2283354);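 also: hits raise the complementation signal above DMSO so AC50 marks enhancers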
# In short: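 HEK293T cells stably expressing AR and SRC-1 fused to Venus YFP fragments, imaged 8 h after dosing. Complementation fluorescence scored as nuclear/cytoplasmic ratio at 488 nm in at least 400 cells per image; gain fitted versus DMSO.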
# Sequence of Androgen Receptor/SRC-1 Co-activator, AR (gene 367) (P10275 whole entry, looked up): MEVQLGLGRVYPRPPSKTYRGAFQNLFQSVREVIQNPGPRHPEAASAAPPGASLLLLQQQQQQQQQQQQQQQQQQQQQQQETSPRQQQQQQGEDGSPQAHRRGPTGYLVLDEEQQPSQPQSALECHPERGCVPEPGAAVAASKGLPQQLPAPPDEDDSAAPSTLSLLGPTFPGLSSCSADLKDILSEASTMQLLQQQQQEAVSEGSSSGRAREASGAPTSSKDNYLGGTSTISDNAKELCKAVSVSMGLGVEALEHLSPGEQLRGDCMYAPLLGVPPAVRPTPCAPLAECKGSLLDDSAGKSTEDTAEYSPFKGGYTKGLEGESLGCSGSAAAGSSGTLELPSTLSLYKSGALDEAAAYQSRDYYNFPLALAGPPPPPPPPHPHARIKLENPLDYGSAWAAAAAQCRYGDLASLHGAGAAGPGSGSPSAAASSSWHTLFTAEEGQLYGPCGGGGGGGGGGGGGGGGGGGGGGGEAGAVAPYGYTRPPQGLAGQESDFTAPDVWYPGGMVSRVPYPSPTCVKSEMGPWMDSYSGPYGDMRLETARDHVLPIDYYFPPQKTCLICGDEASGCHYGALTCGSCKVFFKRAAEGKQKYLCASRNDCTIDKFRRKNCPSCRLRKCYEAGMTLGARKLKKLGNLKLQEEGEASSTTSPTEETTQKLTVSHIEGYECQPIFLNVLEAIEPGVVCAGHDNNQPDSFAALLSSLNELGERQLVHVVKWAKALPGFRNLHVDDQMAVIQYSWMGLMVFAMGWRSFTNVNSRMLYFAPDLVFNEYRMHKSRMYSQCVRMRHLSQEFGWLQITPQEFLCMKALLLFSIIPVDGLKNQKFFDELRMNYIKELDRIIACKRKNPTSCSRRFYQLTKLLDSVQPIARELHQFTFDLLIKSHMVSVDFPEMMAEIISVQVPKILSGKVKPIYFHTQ
SMILES,AC50,outcome
CCCCCCOc1ccc(O)cc1,78.3 µM (active),
CC(C)(CO)CO,,inactive
CCC(C)(C)C1CCC(=O)CC1,,inactive

# Target: Estrogen receptor (Homo sapiens) + Estrogen receptor beta (Homo sapiens) (UniProt P03372+Q92731)
# Assay: OT_ER_ERaERb_1440: Odyssey Thera (OT) 24-hour HEK293T Protein-Complementation Assay for Estrogen Receptor-alpha/-beta Homodimer (AID 2283356);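 also: heteromer of ER alpha and ER beta binding domains; hits raise reporter fluorescence and both agonists and antagonists give an increase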
# In short: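 Readout: mean fluorescence intensity in nucleus (agonists) or nucleus plus cytoplasm (antagonists), read by laser scanning cytometer after 24 h compound exposure of HEK293T cells carrying ERα/ERβ LBD fragment-complementation constructs; DMSO baseline.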
# Sequence of Estrogen receptor (Homo sapiens) + Estrogen receptor beta (Homo sapiens) (P03372 whole entry, looked up, the tested form may be a part): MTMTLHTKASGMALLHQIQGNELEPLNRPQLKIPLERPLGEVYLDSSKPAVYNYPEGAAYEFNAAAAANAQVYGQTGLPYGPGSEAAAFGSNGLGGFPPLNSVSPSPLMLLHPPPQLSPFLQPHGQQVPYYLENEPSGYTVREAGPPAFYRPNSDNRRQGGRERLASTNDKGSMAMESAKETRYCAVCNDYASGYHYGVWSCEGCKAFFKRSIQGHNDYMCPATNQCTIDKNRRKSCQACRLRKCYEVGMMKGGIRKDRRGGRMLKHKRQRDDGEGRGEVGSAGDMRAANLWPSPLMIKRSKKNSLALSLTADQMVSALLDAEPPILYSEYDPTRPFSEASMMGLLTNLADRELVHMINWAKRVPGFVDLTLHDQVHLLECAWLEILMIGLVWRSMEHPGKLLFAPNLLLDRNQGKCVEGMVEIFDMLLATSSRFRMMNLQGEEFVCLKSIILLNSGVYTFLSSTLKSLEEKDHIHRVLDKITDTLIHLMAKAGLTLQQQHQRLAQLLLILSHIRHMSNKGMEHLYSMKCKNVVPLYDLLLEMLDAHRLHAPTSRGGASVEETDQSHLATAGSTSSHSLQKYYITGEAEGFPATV
# Sequence of Estrogen receptor (Homo sapiens) + Estrogen receptor beta (Homo sapiens) (Q92731 whole entry, looked up, the tested form may be a part): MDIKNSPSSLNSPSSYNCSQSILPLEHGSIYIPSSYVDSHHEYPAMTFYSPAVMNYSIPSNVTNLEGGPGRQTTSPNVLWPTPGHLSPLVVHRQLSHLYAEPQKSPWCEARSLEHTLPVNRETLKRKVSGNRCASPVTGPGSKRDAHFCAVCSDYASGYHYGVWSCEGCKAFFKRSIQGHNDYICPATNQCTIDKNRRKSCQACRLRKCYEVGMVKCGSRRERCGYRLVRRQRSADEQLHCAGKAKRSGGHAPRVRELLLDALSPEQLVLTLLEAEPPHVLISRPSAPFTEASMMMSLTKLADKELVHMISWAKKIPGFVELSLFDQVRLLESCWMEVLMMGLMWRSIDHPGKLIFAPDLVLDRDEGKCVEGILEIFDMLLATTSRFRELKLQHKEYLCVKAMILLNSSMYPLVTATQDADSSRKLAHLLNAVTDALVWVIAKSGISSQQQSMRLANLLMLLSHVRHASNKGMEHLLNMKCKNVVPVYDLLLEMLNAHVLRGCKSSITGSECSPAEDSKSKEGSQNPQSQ
SMILES,AC50,outcome
CCCCCCCCOC(=O)c1ccc(O)cc1,24 µM (active),
CCCCCCOc1ccc(O)cc1,11.9 µM (active),
CC(C)(C)c1ccc(S)cc1,,inactive
CC(C)(CO)CO,,inactive
CCCCCCCCCOS(=O)(=O)O,,inactive
COc1ccccc1O,,inactive
CCC(=O)OC(C)(C)C1CC=C(C)CC1 (stereo not given),,inactive
CC(O)CN (stereo not given),,inactive
CCOCC(C)O (stereo not given),,inactive
CCCCCC(=O)O[C@]1(C(C)=O)CC[C@H]2[C@@H]3CCC4=CC(=O)CC[C@]4(C)[C@H]3CC[C@@]21C,4.65 µM (active),
CC(=O)CC(=O)N(C)C,,inactive
Cc1cccc(O)c1,,inactive

# — PubChem BioAssay (EPA / NIEHS)
